PostGolgi yeast – growth inhibition of a yeast mutant, post-Golgi transport screen; 0.9% of 98,000 active; post-Golgi transport phenotypic cell assay; inhibition, % at 10 µM;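 further: yeast cells grown in 1536-well plates; yeast grown about 18 h at 30C before absorbance read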
CYP2C9 inhib – human CYP2C9 inhibition; P11712; CYP2C9 Supersomes, luciferin-H conversion, luminescence; inhibition, % at 5 µM; 20% of 96,000 active;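 active means blocking of liver enzyme CYP2C9 beyond about 50% at 5 µM, limit read from the data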
CYP2C9 activ – activators of human CYP2C9. P11712. recombinant CYP2C9, luciferin-H conversion, luminescence; active compounds read high; factor 1 = untreated enzyme, 0 = blocked. activation factor at 5 µM. 1.4% of 96,000 active. AID 1024;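 active means activation factor of 2 or more for CYP2C9 at a 5 µM dose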
CYP2C19 activ – increases human CYP2C19 enzyme activity; P33261; recombinant CYP2C19, luciferin-H EGE luminescence; active compounds read high; 0 = fully inhibited enzyme, 1 = untreated enzyme; activation factor at 5 µM; 96,000 tested, under 10 active;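 active means activation factor of at least 2 at 5 µM in the primary screen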
Target sequence (P33261 whole entry, looked up): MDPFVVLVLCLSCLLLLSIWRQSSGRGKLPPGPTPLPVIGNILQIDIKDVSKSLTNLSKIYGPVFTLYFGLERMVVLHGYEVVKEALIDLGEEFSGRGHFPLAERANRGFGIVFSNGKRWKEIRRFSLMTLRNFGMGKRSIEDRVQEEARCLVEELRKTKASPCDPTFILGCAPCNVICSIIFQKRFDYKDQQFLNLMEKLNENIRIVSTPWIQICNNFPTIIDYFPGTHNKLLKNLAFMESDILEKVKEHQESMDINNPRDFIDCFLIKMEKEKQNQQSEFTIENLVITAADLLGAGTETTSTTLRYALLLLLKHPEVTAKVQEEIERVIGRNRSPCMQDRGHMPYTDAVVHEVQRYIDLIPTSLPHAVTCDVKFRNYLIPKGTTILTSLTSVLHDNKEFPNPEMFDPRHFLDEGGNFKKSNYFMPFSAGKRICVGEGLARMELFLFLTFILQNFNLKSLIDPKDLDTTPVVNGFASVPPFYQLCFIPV
PostGolgi ctrl – yeast control strain growth, post-Golgi counter-screen. 5% of 98,000 active. efflux-deficient yeast background strain, growth absorbance A615, 16 h. AID 738. inhibition, % at 10 µM
CYP2C19 inhib – inhibitors of human CYP2C19; inhibition, % at 5 µM; CYP2C19 Supersomes, luciferin-H EGE luminescence, 30 min; P33261; 21% of 96,000 active;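 active means CYP2C19 inhibition above a set limit at 5 µM in the primary screen, cut at about 50% in these data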
Hits are given with their value. Most compounds without a hit are left out; they make up all but 32% or so of the library. Unless noted, no stated cut-off is given here; in the data, active means inhibition above about 30%; inactive means the rest.

Screening COC(=O)c1cc2c(C)nn(-c3ccccc3)c2s1 returned PostGolgi yeast inactive, CYP2C9 inhib inactive, CYP2C9 activ inactive, CYP2C19 activ inactive, PostGolgi ctrl inactive and CYP2C19 inhib 52.
For CCOC(=O)c1[nH]c(C)c(C(=O)Nc2ccc(Cl)cc2)c1C the results were PostGolgi yeast inactive, CYP2C9 inhib inactive, CYP2C9 activ inactive, CYP2C19 activ inactive, PostGolgi ctrl inactive and CYP2C19 inhib inactive.
Cc1ccc(C2c3sc(=O)[nH]c3SC3C(=O)NC(=O)C32)cc1 (stereo not given) was read as PostGolgi yeast inactive and PostGolgi ctrl inactive.
`Cc1ccc2c(c1)C(O)(CC(=O)c1ccc3c(c1)OCO3)C(=O)N2` (stereo not given) gave PostGolgi yeast inactive, CYP2C9 inhib inactive, CYP2C9 activ inactive, CYP2C19 activ inactive, PostGolgi ctrl inactive and CYP2C19 inhib 58.
For CCCC/C(O)=C1\C(=O)CC(C)(C)CC1=Nc1ccc(OC)cc1 the results were PostGolgi yeast inactive, CYP2C9 inhib inactive, CYP2C9 activ inactive, CYP2C19 activ inactive, PostGolgi ctrl inactive and CYP2C19 inhib 57.
Cn1c(=O)c2cc(S(=O)(=O)NC(C(=O)Nc3cccc(F)c3)c3ccccc3)ccc2n(C)c1=O (stereo not given) was read as PostGolgi yeast inactive, CYP2C9 inhib inactive, CYP2C9 activ inactive, CYP2C19 activ inactive, PostGolgi ctrl inactive and CYP2C19 inhib inactive.
`Cc1sc2ncnc(OCC(=O)N3CCN(S(=O)(=O)c4ccccc4)CC3)c2c1C` gave PostGolgi yeast inactive and PostGolgi ctrl inactive.
`Cn1c(N)c(C(=O)c2cc(-c3ccccn3)nc3ccccc23)c(=O)[nH]c1=O` gave PostGolgi yeast inactive, CYP2C9 inhib inactive, CYP2C9 activ inactive, CYP2C19 activ inactive, PostGolgi ctrl inactive and CYP2C19 inhib inactive.
For CC(=O)Nc1ccc(S(=O)(=O)N2CCN(CC(O)COc3ccc4ccccc4c3)CC2)cc1 (stereo not given) the results were PostGolgi yeast inactive, CYP2C9 inhib 87, CYP2C9 activ inactive, CYP2C19 activ inactive, PostGolgi ctrl inactive and CYP2C19 inhib 87.
`CCN(CC)C(=O)CN1C(=O)C2(OCC(C)(c3ccccc3)CO2)c2ccccc21` (stereo not given) gave PostGolgi yeast inactive, CYP2C9 inhib 77, CYP2C9 activ inactive, CYP2C19 activ inactive, PostGolgi ctrl 31 and CYP2C19 inhib 86.
Screening Cc1ccc(NC(=S)NN2CCOCC2)c(C)c1 returned PostGolgi yeast inactive, CYP2C9 inhib inactive, CYP2C9 activ inactive, CYP2C19 activ inactive, PostGolgi ctrl inactive and CYP2C19 inhib inactive.
Screening O=C(CSc1nc2ccccc2c(=O)n1Cc1ccco1)NCc1ccco1 returned PostGolgi yeast inactive and PostGolgi ctrl inactive.
For COc1ccccc1OCCNC(=O)c1cccs1 the results were PostGolgi yeast inactive, CYP2C9 inhib 52, CYP2C9 activ inactive, CYP2C19 activ inactive, PostGolgi ctrl inactive and CYP2C19 inhib 92.
Cc1cc(S(=O)(=O)N2CCN(c3ccccc3O)CC2)c(C)s1 was read as PostGolgi yeast inactive, CYP2C9 inhib inactive, CYP2C9 activ inactive, CYP2C19 activ inactive, PostGolgi ctrl inactive and CYP2C19 inhib 71.
For COc1ccc(/C=C/C(=O)OC(C)CN2CCOCC2)cc1 (stereo not given) the results were PostGolgi yeast inactive, CYP2C9 inhib inactive, CYP2C9 activ inactive, CYP2C19 activ inactive, PostGolgi ctrl inactive and CYP2C19 inhib inactive.
Screening Cc1cc(NC(=O)C2CCCN(S(=O)(=O)c3cnc[nH]3)C2)ccc1Br (stereo not given) returned PostGolgi yeast inactive, CYP2C9 inhib 94, CYP2C9 activ inactive, CYP2C19 activ inactive, PostGolgi ctrl inactive and CYP2C19 inhib 97.
Cc1ccc(Oc2ccc(-c3nc(N)nc(N)n3)cc2)cc1C was read as PostGolgi yeast inactive, CYP2C9 inhib inactive, CYP2C9 activ inactive, CYP2C19 activ inactive, PostGolgi ctrl 50 and CYP2C19 inhib inactive.
`O=C(CN1CCC(n2nnc3cc(F)ccc32)CC1)NC1CC1` gave PostGolgi yeast inactive, CYP2C9 inhib inactive, CYP2C9 activ inactive, CYP2C19 activ inactive, PostGolgi ctrl inactive and CYP2C19 inhib inactive.
O=C(NCCCN1CCc2ccccc2C1)C1CCN(S(=O)(=O)N2CCCC2)CC1 was read as PostGolgi yeast inactive, CYP2C9 inhib inactive, CYP2C9 activ inactive, CYP2C19 activ inactive, PostGolgi ctrl inactive and CYP2C19 inhib inactive.
Screening CCOC(=O)c1cnn2c(C)cc(-c3ccccc3)nc12 returned PostGolgi yeast inactive, CYP2C9 inhib inactive, CYP2C9 activ inactive, CYP2C19 activ inactive, PostGolgi ctrl inactive and CYP2C19 inhib inactive.
COc1ccc(Br)cc1C(=O)Nc1cccc(NC(=O)c2ccco2)c1 was read as PostGolgi yeast inactive, CYP2C9 inhib inactive, CYP2C9 activ inactive, CYP2C19 activ inactive, PostGolgi ctrl 49 and CYP2C19 inhib 88.
Screening CCc1ccc(/C=C\C(=O)N2CCc3ccccc3C2)cc1 returned PostGolgi yeast inactive, CYP2C9 inhib inactive, CYP2C9 activ inactive, CYP2C19 activ inactive, PostGolgi ctrl inactive and CYP2C19 inhib inactive.
For COc1cccc(-c2nnc3sc(-c4ccc(Cl)cc4)nn23)c1 the results were CYP2C9 inhib 66, CYP2C9 activ inactive, CYP2C19 activ inactive and CYP2C19 inhib inactive.
`C=CCOc1nc2c(c(=O)n(C)c(=O)n2C)n1Cc1ccccc1Cl` gave PostGolgi yeast inactive, CYP2C9 inhib inactive, CYP2C9 activ inactive, CYP2C19 activ inactive, PostGolgi ctrl inactive and CYP2C19 inhib inactive.
For Cc1sc2ncn(CC(=O)NCCCC(=O)N3CCN(c4ncccn4)CC3)c(=O)c2c1C the results were PostGolgi yeast inactive, CYP2C9 inhib inactive, CYP2C9 activ inactive, CYP2C19 activ inactive, PostGolgi ctrl inactive and CYP2C19 inhib inactive.
Screening Oc1ccc(-c2[nH]ncc2-c2ccc(Cl)cc2)c(O)c1 returned PostGolgi yeast inactive, CYP2C9 inhib 91, CYP2C9 activ inactive, CYP2C19 activ inactive, PostGolgi ctrl inactive and CYP2C19 inhib 92.
Screening COCCCNS(=O)(=O)c1ccc(OC)c(Cl)c1Cl returned PostGolgi yeast inactive, CYP2C9 inhib inactive, CYP2C9 activ 3.7, CYP2C19 activ inactive, PostGolgi ctrl inactive and CYP2C19 inhib 88.
N#CC1=C(N)NC(SCc2ccccc2)=C(C#N)C12CCCCC2 was read as PostGolgi yeast 103, CYP2C9 inhib 100, CYP2C9 activ inactive, CYP2C19 activ inactive, PostGolgi ctrl 91 and CYP2C19 inhib 100.
`Cc1cccc(C)c1OCCCCc1c(C)n[nH]c1C` gave PostGolgi yeast inactive, CYP2C9 inhib 70, CYP2C9 activ inactive, CYP2C19 activ inactive, PostGolgi ctrl inactive and CYP2C19 inhib 60.
